Hits are enriched below; roughly 1.2% of the tested compounds scored in any of these assays.
S1P2 antag: antagonists of human S1P2 receptor. O95136. cell-based S1P2 antagonist assay, inhibition at 5 uM. inhibition, % at 5 µM. 97,000 compounds, 0.21% hits. AID 736; in the data active = inhibition above about 45%;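 also: CRE beta-lactamase reporter cells expressing human S1P2 stimulated with S1P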
GALR2 blocker: blocks the human galanin receptor 2; O43603; GALR2-expressing cells, antagonist mode; inhibition, % at 4 µM; 140,000 compounds, 0.39% hits; AID 828;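 also: cells stimulated with galanin 1-16 at roughly its EC80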
Target sequence (O43603 whole entry, looked up): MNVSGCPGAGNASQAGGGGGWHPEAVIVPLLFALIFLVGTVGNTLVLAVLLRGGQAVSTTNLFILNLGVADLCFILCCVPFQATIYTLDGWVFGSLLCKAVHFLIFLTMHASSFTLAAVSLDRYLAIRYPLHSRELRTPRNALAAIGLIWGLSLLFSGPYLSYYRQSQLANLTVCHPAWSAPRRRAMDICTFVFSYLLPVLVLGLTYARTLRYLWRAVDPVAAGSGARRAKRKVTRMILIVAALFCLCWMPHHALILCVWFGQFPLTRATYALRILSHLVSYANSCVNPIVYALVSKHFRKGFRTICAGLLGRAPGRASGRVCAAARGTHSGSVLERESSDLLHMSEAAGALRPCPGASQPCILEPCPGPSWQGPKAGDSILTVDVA
GALR2 ag: GALR2 (human) receptor agonism | O43603 | GALR2-expressing cells, agonist activation read-out | activation, % (test concentration not listed) | 140,000 compounds, 0.48% hits | AID 803; in the data active = activation above about 5%, passing the limit was not always enough
S1P2 agonist: agonists of human S1P2 receptor; O95136; S1P2-expressing cell line, agonist reporter read-out; activation, % at 4.5 µM; 97,000 compounds, 0.46% hits; AID 729; in the data active = activation above about 16%
GALR2 agon conf: confirmation of human galanin receptor 2 (GALR2) agonists; shares compounds with GALR2 ag; GALR2-expressing cells, agonist activation; activation, % at 5.6 µM; 460 compounds, 10% hits; in the data active = activation above about 8.4%
BLA act counter: activates beta-lactamase reporter in GALR2 agonist counterscreen. shares compounds with GALR2 ag. CHO NFAT-bla reporter, beta-lactamase FRET activation. activation, % at 5.6 µM. 460 compounds, 10% hits;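 active = activation above the screen-wide mean activation plus 3 SD, cut at about 8% in these data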
GALR2 ant conf: confirmation of human galanin receptor 2 (GALR2) antagonists. GALR2-expressing cells, antagonist mode, inhibition. shares compounds with GALR2 blocker. 480 compounds, 60% hits. inhibition, % at 4 µM;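 also: cells stimulated with galanin at about its EC80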
BLA inh counter: counter-screen for GALR2 antagonists: beta-lactamase reporter inhibitors; shares compounds with GALR2 blocker; CHO NFAT-BLA reporter, beta-lactamase FRET, thapsigargin-stimulated; inhibition, % at 4.2 µM; 480 compounds, 36% hits;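 active = inhibition above the mean inhibition across tested compounds plus 3 SD, cut at about 27% in these data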
A number is an active result; . = inactive; / = not tested or not shown; ! = a repeat was not active. Rule as the data show it, unless noted: active = inhibition above about 27%; inactive = the rest.

SMILES | S1P2 antag | GALR2 blocker | GALR2 ag | S1P2 agonist | others
Fc1ccccc1CCNCc1cccc(Cl)c1Cl | . | . | . | .
CN[C@H]1C[C@H]2O[C@@](C)([C@H]1OC)n1c3ccccc3c3c4c(c5c6ccccc6n2c5c31)C(=O)NC4 | / | 104 | . | / | GALR2 ant conf=105;BLA inh counter=108
CC(C)OCCCNC(=O)c1c(N)n(CC2CCCO2)c2nc3ccccc3nc12 (centres undefined) | . | . | 12 | 18
Nc1c(C(=O)NCCCc2ccccc2)c2nc3ccccc3nc2n1Cc1cccs1 | . | . | 32 | 84
CN(C)C(=O)Oc1ccc(OCc2n(C)c3ccccc3[n+]2C)cc1 | / | . | . | /
Cc1cccc(N2CCc3c2nc2ccccc2c3N)c1 | . | 31! | . | . | GALR2 ant conf=36;BLA inh counter=.
OC12ONC(c3ccccn3)C1N1CCC2CC1 (centres undefined) | / | . | . | /
COC(=O)C[C@]1(C(=O)OC)CN(C#N)N(c2ccc(Cl)cc2)C12c1ccccc1-c1ccccc12 | . | 40 | . | . | GALR2 ant conf=44;BLA inh counter=32
CN1C2CCC1/C(=C/c1ccccn1)C(=O)/C2=C\c1ccccn1 | / | 102 | . | / | GALR2 ant conf=102;BLA inh counter=105
CCCCn1c(NC(=O)c2ccco2)c(C(=O)OCC)c2nc3ccccc3nc21 | . | . | . | .
CCCCn1c(NS(=O)(=O)c2ccc(C)cc2)c(C(=O)OCC)c2nc3ccccc3nc21 | / | . | 7.0 | /
O=C(COc1ccccc1)Nc1ccc(Cl)cc1C(=O)c1ccccc1 | / | . | . | /
CC(NC1CCCCC1)C(O)C12CC3CC(CC(C3)C1)C2 (centres undefined) | . | . | 19 | . | GALR2 agon conf=.;BLA act counter=.
Cn1cccc1/C=C1/C(=O)NC(=O)N(Cc2ccccc2)C1=O | / | 29 | . | / | GALR2 ant conf=36;BLA inh counter=66
FC(F)(F)c1ccc2c(c1)NP(=S)(N1CCOCC1)c1nccn1-2 (centres undefined) | / | . | . | /
Brc1ccc2c(c1)C(OC1CN3CCC1CC3)c1ccccc1CS2 (centres undefined) | / | . | . | /
Cc1c2ccncc2c(C)c2c1[nH]c1ccccc12 | / | . | 12 | / | GALR2 agon conf=13;BLA act counter=.
Cc1cccn2c(=O)c3c(nc12)N1CCC(Cc2ccccc2)CC1C1(C3)C(=O)N(C)C(=O)N(C)C1=O (centres undefined) | . | . | . | 17
CCCCCc1nc2c(c(=O)c3ccccc3n2C)c(=O)n1C1CCCCCC1 | / | . | 7.3 | /
CCN1/C(=C\C=C\C2=[N+](CC)c3ccccc3C2(C)C)C(C)(C)c2ccccc21 | 106 | . | . | .
C=CCNC(=O)c1c(N)n(Cc2ccco2)c2nc3ccccc3nc12 | . | . | 6.4 | 18
CC(C)CCNC(=O)c1c(N)n(CC2CCCO2)c2nc3ccccc3nc12 (centres undefined) | . | . | 32 | 40
COc1cc2c3cc1Oc1cc(ccc1O)C[C@@H]1c4c(cc(OC)c(O)c4Oc4ccc(cc4)C[C@H]3N(C)CC2)CCN1C | / | . | 9.6 | / | GALR2 agon conf=12;BLA act counter=.
Cc1nn(Cc2ccc(Cl)cc2Cl)c(Cl)c1C(=O)Nc1ccc(OC(F)F)cc1 | / | . | . | /
CCC(C)C1(CC)C(=O)NC(=O)N=C1N (centres undefined) | / | . | . | /
SMILES | S1P2 antag | GALR2 blocker | GALR2 ag | S1P2 agonist | others
O=C(Nc1ccc(Cl)cc1)Nc1nccs1 | . | . | . | 53
CCc1c(C(=O)NN2C(=O)C3C4CCC(O4)C3C2=O)csc1C (centres undefined) | / | . | . | /
COc1ccc(CCNC(=O)c2c(N)n(CCN3CCOCC3)c3nc4ccccc4nc23)cc1OC | . | . | . | .
CN1C(=O)C(=Cc2ccccc2OCc2ccccc2Cl)C(=O)N(C)C1=O | / | . | . | /
CCN1CCN(S(=O)(=O)c2cnc(Cl)c(Br)c2)CC1 | / | . | . | /
COc1ccc(OCC(=O)Nc2ccc(Cl)cc2C(=O)c2ccccc2)cc1 | . | . | . | . | GALR2 agon conf=.;BLA act counter=.
CCCCCc1nc2ccccc2c(=O)n1-c1ccccc1[N+](=O)[O-] | / | . | . | /
O=c1cc(C(F)(F)F)c2cc3c4c(c2o1)CCCN4CCC3 | . | 36 | . | . | GALR2 agon conf=.;BLA act counter=.;GALR2 ant conf=32;BLA inh counter=44
CCOC(=O)c1c(N)n(Cc2ccco2)c2nc3ccccc3nc12 | . | . | . | .
C/C(=C/C=C/[C@@H](C)C(=O)O)[C@H]1CN[C@H](C(=O)O)[C@H]1CC(=O)O | / | . | . | /
Nc1c(C(=O)NCc2ccco2)c2nc3ccccc3nc2n1CCN1CCOCC1 | . | . | . | .

Assay outcomes from PubChem BioAssay.
